Measured values from PubChem BioAssay (EPA / NIEHS).
The source made the active and inactive calls. How the source made its calls: active means hit-call score of the fitted dose curve at least 0.9, where 1 is the maximum; inactive means score below 0.9.

Target: Paired box protein Pax-6 (Homo sapiens) (UniProt P26367)
Test: ATG_Pax6_CIS: Attagene CIS-FACTORIAL HepG2 Assay for human Paired Box 6 (PAX6) (AID 2282956)
Settings: HepG2 CIS-FACTORIAL PAX6 reporter transcription, RNA readout; actives raise or lower the signal
Procedure, shortened: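 Read-out is reporter transcript level, measured by RT-PCR with fluorescent primer extension and capillary electrophoresis after 24 h dosing of transfected HepG2 cells. Activity in either direction fitted relative to DMSO control.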

Chain of Paired box protein Pax-6 (Homo sapiens) (P26367 whole entry, looked up): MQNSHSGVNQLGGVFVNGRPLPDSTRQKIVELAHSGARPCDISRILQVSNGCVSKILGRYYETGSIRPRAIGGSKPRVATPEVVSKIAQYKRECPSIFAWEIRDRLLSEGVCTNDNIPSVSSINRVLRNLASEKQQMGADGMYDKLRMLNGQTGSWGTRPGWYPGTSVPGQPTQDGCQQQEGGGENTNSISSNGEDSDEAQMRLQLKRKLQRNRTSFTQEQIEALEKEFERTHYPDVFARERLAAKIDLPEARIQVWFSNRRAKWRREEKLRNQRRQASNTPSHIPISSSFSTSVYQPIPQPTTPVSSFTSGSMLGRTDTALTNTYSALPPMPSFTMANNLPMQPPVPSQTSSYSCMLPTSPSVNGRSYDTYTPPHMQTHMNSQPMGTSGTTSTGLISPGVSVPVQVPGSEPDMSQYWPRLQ

SMILES | outcome | AC50
NC(N)=NC(N)=NCCc1ccccc1 | inactive | –
CN1CCc2cccc3c2[C@H]1Cc1ccc(O)c(O)c1-3 | inactive | –
CCC(=O)OC/C=C(\C)CCC=C(C)C | inactive | –
C/C=C(\C)C(=O)OC/C=C(\C)CCC=C(C)C | inactive | –
S=c1[nH][nH]c(=S)s1 | inactive | –
O=C1OC2(c3ccc(O)cc3Oc3cc(O)ccc32)c2ccccc21 | inactive | –
CC(C)Cc1ccc(C(C)C(=O)O)cc1 (stereo not drawn) | inactive | –
NC(=O)c1cnccn1 | inactive | –
CC1=CC(C)C(C=O)C(C)C1 (stereo not drawn) (tested in a mixture with another compound) | inactive | –
CC(C)(C)C1CCC(O)CC1 (stereo not drawn) | inactive | –
CCCCOC(=O)C(C)OC(=O)CCC (stereo not drawn) | inactive | –
O=C(O)c1ccc(C(=O)O)c(C(=O)O)c1 | inactive | –
CC(CCO)CC(C)(C)C (stereo not drawn) | inactive | –
O=S(=O)(O)CCCN1CCOCC1 | inactive | –
CCO[Si](CCC#N)(OCC)OCC | inactive | –
C=C(C)C(=O)OCCC(C)OC(=O)C(=C)C (stereo not drawn) | inactive | –
CC(=O)N(C)C | inactive | –

SMILES | outcome | AC50
O=c1cc(-c2ccc(O)cc2)oc2cc(O)cc(O)c12 | – | 21.7 µM (active)
CC1=CC(O)CC(C)(C)C1 (stereo not drawn) | inactive | –
CCC(=O)OCC=Cc1ccccc1 | inactive | –
CCCCC1CCCCC(=O)O1 (stereo not drawn) | inactive | –
CCCCCCCCCO | inactive | –
CC(C)(O)CCc1ccccc1 | inactive | –
CN(C)CCC=C1c2ccccc2CCc2ccccc21 | inactive | –
CCOC(=O)COC(=O)c1ccccc1C(=O)OCC | inactive | –
O=C(O)CS | inactive | –
CC(C)(CO)CO | inactive | –
CCCCOCCOCCO | inactive | –
Brc1cc(Br)cc(Br)c1 | inactive | –
CC(C)Cc1ccccc1 | inactive | –
COc1ccc(OC)cc1 | inactive | –
Nc1ccc(O)c(N)c1 | inactive | –
CCCC1CCC(=O)CC1 | inactive | –
N=C1N=C(N)c2ccccc21 | inactive | –

Test system: not listed separately
Test: ATG_PXRE_CIS: Attagene CIS-FACTORIAL HepG2 Assay for human Pregnane X Receptor Element (PXRE) (AID 2282957)
Settings: HepG2 Attagene CIS-FACTORIAL PXRE reporter, mRNA; actives raise or lower the signal
Procedure, shortened: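 Fluorescent capillary electrophoresis of amplified reporter cDNA gave the signal, collected 24 h after dosing HepG2 cells that held transfected cis-element reporter constructs.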

SMILES | outcome | AC50
NC(N)=NC(N)=NCCc1ccccc1 | inactive | –
CN1CCc2cccc3c2[C@H]1Cc1ccc(O)c(O)c1-3 | – | 1.26 µM (active)
CCC(=O)OC/C=C(\C)CCC=C(C)C | – | 44 µM (active)
C/C=C(\C)C(=O)OC/C=C(\C)CCC=C(C)C | inactive | –
S=c1[nH][nH]c(=S)s1 | inactive | –
O=C1OC2(c3ccc(O)cc3Oc3cc(O)ccc32)c2ccccc21 | – | 0.741 µM (active)
CC(C)Cc1ccc(C(C)C(=O)O)cc1 (stereo not drawn) | inactive | –
NC(=O)c1cnccn1 | inactive | –
CC1=CC(C)C(C=O)C(C)C1 (stereo not drawn) (tested in a mixture with another compound) | – | 15.9 µM (active)
CC(C)(C)C1CCC(O)CC1 (stereo not drawn) | inactive | –
CCCCOC(=O)C(C)OC(=O)CCC (stereo not drawn) | inactive | –
O=C(O)c1ccc(C(=O)O)c(C(=O)O)c1 | inactive | –
CC(CCO)CC(C)(C)C (stereo not drawn) | inactive | –
O=S(=O)(O)CCCN1CCOCC1 | inactive | –
CCO[Si](CCC#N)(OCC)OCC | inactive | –
C=C(C)C(=O)OCCC(C)OC(=O)C(=C)C (stereo not drawn) | – | 56.2 µM (active)
CC(=O)N(C)C | inactive | –

SMILES | outcome | AC50
O=c1cc(-c2ccc(O)cc2)oc2cc(O)cc(O)c12 | – | 14 µM (active)
CC1=CC(O)CC(C)(C)C1 (stereo not drawn) | – | 10.8 µM (active)
CCC(=O)OCC=Cc1ccccc1 | – | 33.1 µM (active)
CCCCC1CCCCC(=O)O1 (stereo not drawn) | inactive | –
CCCCCCCCCO | inactive | –
CC(C)(O)CCc1ccccc1 | inactive | –
CN(C)CCC=C1c2ccccc2CCc2ccccc21 | – | 13.2 µM (active)
CCOC(=O)COC(=O)c1ccccc1C(=O)OCC | – | 50.1 µM (active)
O=C(O)CS | inactive | –
CC(C)(CO)CO | inactive | –
CCCCOCCOCCO | inactive | –
Brc1cc(Br)cc(Br)c1 | – | 100 µM (active)
CC(C)Cc1ccccc1 | inactive | –
COc1ccc(OC)cc1 | inactive | –
Nc1ccc(O)c(N)c1 | inactive | –
CCCC1CCC(=O)CC1 | – | 27.6 µM (active)
N=C1N=C(N)c2ccccc21 | inactive | –
